# Gal4-VP16 FLuc = counter-screen for ROR gamma inhibitors: Gal4-VP16 reporter | Drosophila S2 Gal4-VP16 UAS-luciferase, luminescence, 20 h | Potency, µM (series often up to 53.6 µM), for inactives: at the top dose activity, negative = inhibition, most hits filed as inhibitors | 310,000 tested, 3.5% active | AID 2546;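 note: Gal4-VP16 expression switched on by copper sulfate through the metallothionein promoter; nearly all actives have a fitted effect of over 50% in size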
# RORgamma inh = blocks mouse ROR gamma transcriptional activity; Drosophila S2 Gal4-RORgamma UAS-luciferase reporter, 20 h; 310,000 tested, 5.4% active; P51450; Potency, µM (top dose mostly 53.6 µM), inactives show at the highest dose activity change, negative = inhibition, most hits filed as inhibitors; note: nearly all actives have a fitted effect of over 60% in size
#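 Compounds are pin-transferred onto Drosophila Schneider cells expressing a copper-inducible Gal4–ROR gamma transactivation domain fusion. After 1 hr, copper sulfate is added to 700 uM final; luciferase is read 20 hr later.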
# TDP1 inh = blocks human tyrosyl-DNA phosphodiesterase 1; recombinant TDP1, AlphaScreen DNA substrate cleavage; 350,000 tested, 0.28% active; Q9NUW8; Potency, µM (doses to about 130 µM), for inactives: at the top dose activity change, negative = inhibition, actives largely listed as inhibitors; note: nearly all actives have a fitted effect of over 40% in size
# Target sequence (Q9NUW8 whole entry, looked up): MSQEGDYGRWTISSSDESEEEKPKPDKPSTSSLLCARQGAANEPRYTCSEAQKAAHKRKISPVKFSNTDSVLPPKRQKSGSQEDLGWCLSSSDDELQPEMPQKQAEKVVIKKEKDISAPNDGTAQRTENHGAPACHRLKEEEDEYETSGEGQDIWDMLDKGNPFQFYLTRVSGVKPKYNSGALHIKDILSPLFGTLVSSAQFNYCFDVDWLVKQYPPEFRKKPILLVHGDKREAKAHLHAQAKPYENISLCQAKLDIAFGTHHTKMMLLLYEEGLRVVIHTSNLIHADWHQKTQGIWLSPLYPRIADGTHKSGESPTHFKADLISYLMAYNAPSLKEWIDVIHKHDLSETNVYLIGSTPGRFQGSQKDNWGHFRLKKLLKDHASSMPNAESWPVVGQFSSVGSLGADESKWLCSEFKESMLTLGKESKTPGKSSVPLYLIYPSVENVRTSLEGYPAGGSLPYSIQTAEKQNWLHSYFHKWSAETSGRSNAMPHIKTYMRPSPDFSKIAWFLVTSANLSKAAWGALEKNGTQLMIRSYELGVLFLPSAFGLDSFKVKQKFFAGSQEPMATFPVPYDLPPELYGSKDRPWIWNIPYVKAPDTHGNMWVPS
#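 AlphaScreen read-out: signal falls as enzyme removes the 3' tyrosine-FITC from a 5'-biotinylated DNA oligo (15 nM, 5 min, RT). Enzyme was E. coli-made recombinant Tdp1 at 1 nM, exposed to compound for 15 min beforehand; beads 10 ug/ml, 10 min.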
# DT40 TDP1 no CPT = qHTS for Inhibitors of human tyrosyl-DNA phosphodiesterase 1 (TDP1): qHTS in cells in absence of CPT; AID 686978, 2013; Potency, µM (titrated, usually from 46.2 µM), for inactives: top-dose activity change, negative = growth inhibition, usual class: inhibitors; DT40 Tdp1-/- hTDP1 cells, no CPT, ATP luminescence, 48 h; 420,000 tested, 15% active; note: nearly all actives have a fitted effect of over 55% in size
#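 Growth of hTDP1-complemented DT40 Tdp1-knockout cells is measured by ATP luminescence after at least 48 hr compound exposure at 37 °C, with DMSO substituting for the 20 nM CPT used in the parallel screen.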
# DT40 TDP1 CPT = DT40-hTDP1 cell growth loss with CPT | chicken DT40 Tdp1-/-;hTDP1 cells + 20 nM CPT, ATP luminescence, 48 h | Potency, µM (top dose mostly 46.2 µM), for the others: at the highest dose activity change, negative = growth inhibition, most hits filed as inhibitors | 420,000 tested, 12% active | AID 686979; note: nearly all actives have a fitted effect of over 55% in size
#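 Chicken DT40 Tdp1-/- cells complemented with human TDP1, 400 cells/well, exposed to compounds plus 20 nM camptothecin for at least 48 h at 37 C; viability read as ATP content by CellTiter-Glo luminescence.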
# * hit, by the source's call; ? = inconclusive; . = no result shown; [ ] = remark or other dose. Hits are enriched below; roughly 19% of the tested compounds scored in any of these assays. Calls come from the whole dose curve; as a rule, active = well fitted curve in the direction sought with a large enough effect; inconclusive = small, poorly fitted or top-dose-only effect, or another doubt; inactive = no such curve, though single readings can be large; an effect the other way counts as inactive or inconclusive. % is set by controls: 0 for no effect and ±100 for the full control effect; potency is the fitted concentration of half-maximal effect.
SMILES,Gal4-VP16 FLuc,RORgamma inh,TDP1 inh,DT40 TDP1 no CPT,DT40 TDP1 CPT
Cc1ccccc1-n1c(SCc2cc(=O)n3ccccc3n2)nc2[nH]ncc2c1=O,-10%,2%,9%,-27%,?
O=C(CN1CCN(C(=O)c2ccccc2)CC1)Nc1cc(S(=O)(=O)N2CCCC2)ccc1Cl,.,.,1%,?,?
c1ccc(Cc2nn3c(Cn4nnc5ccccc54)nnc3s2)cc1,-12%,36%,2%,-25%,?
N#C/C(=N\Nc1ccc(S(=O)(=O)N2CCCCCC2)cc1)C(N)=S,?,11µM*,5%,?,?
CN(CC(=O)Nc1ccc(Cl)c(C(F)(F)F)c1)C(=O)Cc1c[nH]c2ccccc12,.,.,8%[0.505 µM],?,-16%
O=C(c1ccco1)N1C(=O)c2cccc3c(S(=O)(=O)N4CCCC4)ccc1c23,-2%,-11%,4%,?,?
O=C(NCc1ccc(F)cc1)c1cc(C2CCCN(C(=O)c3ccc4c(c3)CCO4)C2)on1 (stereo unspecified),.,.,.,23µM*,18µM*
Clc1ccc(OCc2nnc(SCCN3CCCCC3)n2Cc2ccco2)cc1,10%,?,12%,?,?
COc1ccccc1-c1nc2cc(C(=O)NC[C@H]3CCc4ccccc4O3)cc(NC(C)=O)c2n1C,.,.,.,-19%,-6%
CC(=O)Nc1ccc(/C=N/OCC(=O)Nc2ccc(C)cc2)cc1,0%,6%,-1%,-5%,-16%
Cc1ccccc1NC(=O)CN1C(=O)CSc2ccc(S(=O)(=O)N3CCCC3)cc21,-8%,-5%,1%,4%,2%
COc1ccc(Nc2c(-c3ccc(C)o3)nc3cc(C)ccn23)cc1,.,.,7%,12µM*,15µM*
O=C1CSC(c2cn(-c3ccccc3)nc2-c2cc3ccccc3o2)N1Cc1ccccc1 (stereo unspecified),14%,1%,0%,?,?
Cc1c(C)c2cc3c(c(C)c2oc1=O)OCN(CCc1ccccc1)C3,.,.,12%,?,13µM*
Cc1cccc2sc(N(CCCN(C)C)C(=O)c3sc4ccccc4c3Cl)nc12,?,-41%,3%,23µM*,16µM*
O=C(NC1CCCC1)c1ccc(CSc2nc3cccnc3n2Cc2ccccc2)cc1,.,.,-5%,16µM*,?
CCOC(=O)C1CCN(c2ncnc3cc(OC)c(OC)cc23)CC1,-9%,6%,5%,21µM*,?
Cc1ccc(C(=O)N/C(=C\c2ccc(Cl)cc2)C(=O)NCCCN2CCOCC2)cc1,-11%,-3%,-1%,15%,9%
Cc1ccccc1SCC(=O)NCC1(N2CCCCC2)CCCCC1,.,.,.,?,-24%
CCOC(=O)C1CCCN(S(=O)(=O)c2ccc(OC)cc2)C1 (stereo unspecified),16%,19%,4%,-15%,-22%
CC(C)CC1C(=O)N(Cc2cn(CC3CCCCC3)nn2)CCS(=O)(=O)N1Cc1ccc(-c2cccc(CO)c2)cc1 (stereo unspecified),.,.,.,23µM*,21µM*
CC(=O)c1ccc(N2CCN(C(=O)Nc3ccc(F)cc3F)CC2)cc1,-10%,5%,1%,-22%,?
O=C(COC(=O)c1ccccc1O)NCC1COc2ccccc2O1 (stereo unspecified),.,.,-3%[56.1 µM],?,-8%
O=c1cc2nc(-c3cccs3)nc(SCCOc3ccc(Cl)cc3)n2[nH]1,.,.,-3%,?,?
COc1ccc(-n2cc(CNCCc3cscn3)c(-c3ccccc3Cl)n2)cc1,4%,0%,4%,12µM*,16µM*
SMILES,Gal4-VP16 FLuc,RORgamma inh,TDP1 inh,DT40 TDP1 no CPT,DT40 TDP1 CPT
CCCn1c(=O)c2c(nc3n2CCCN3Cc2ccccc2)n(C)c1=O,1%,24%,.,-15%,?
COc1ccc(N2C(=O)CC(Sc3nnc(-c4ccccc4)o3)C2=O)cc1 (stereo unspecified),?,5.6µM*,-4%,2.9µM*,2.9µM*
CC(CCc1ccccc1)NC(=O)c1ccc(NC(=O)c2cccc(Br)c2)cc1 (stereo unspecified),-10%,0%,0%,?,?
Cc1ccc(NC2=NC(=S)N(CC#N)C23CCCCC3)cc1,-20%,18µM*,2%,?,-17%
CCOC(=O)c1c(N)n(-c2ccc(CC)cc2)c2nc3ccccc3nc12,.,.,.,?,23µM*
O=C(CSc1nnc(-c2cccc(F)c2)o1)Nc1nncs1,?,13µM*,4%,1%,1%
CCOc1ccc(CCNC(=O)c2cccc(-n3c(C)nc4cccnc43)c2C)cc1,.,.,-3%,15µM*,21µM*
CCOc1ccc(NC(=O)c2c(NCc3ccc(C)o3)sc3c2CCC(C)C3)cc1 (stereo unspecified),.,.,9%,?,?
COc1ccccc1CNC(=O)C1CC(=O)N(c2ccc(C)c(C)c2)C1 (stereo unspecified),0%,13%,3%,-2%,1%
COc1ccc(S(=O)(=O)N2CCN(Cc3ccccc3)CC2)cc1OC,-6%,-2%,4%,?,-8%
COc1cc(N2C(=O)C=CC2=O)ccc1N1C(=O)C=CC1=O,.,.,.,0.92µM*,0.73µM*
O=C1NC(Cc2ccccc2)c2nc3ccc(Cl)cc3c(=O)n2-c2ccc(Cl)cc21 (stereo unspecified),.,.,0%,.,.
CC1(C)CC(=O)C(N=Nc2cc(S(=O)(=O)N3CCOCC3)ccc2Cl)=C(O)C1,4%,4%,?,8%,-1%
O=C(CCCN1C(=O)C(c2ccccc2)Oc2cccnc21)NCc1ccccc1Cl (stereo unspecified),-5%,21%,2%,?,?
CC1(C)CC(=O)C(CS(=O)(=O)c2ccccc2)=C(Cl)C1,?,?,1%,2.9µM*,5.2µM*
CCNC(=O)N1CCN(CCCC(c2ccc(F)cc2)c2ccc(F)cc2)CC1,8%,22%,10%,18µM*,21µM*
COc1ccc(C)cc1NC(=O)COC(=O)c1c(C)nn(-c2ccccc2)c1C,.,.,1%,12µM*,21µM*
CCOC(=O)C1CCN(C2=NC(=O)/C(=C/c3ccc(O)cc3)S2)CC1,-5%,-27%,.,7.3µM*,?
Cc1nn2c(-c3cccnc3)ccnc2c1-c1ccccc1,-5%,?,0%,23µM*,?
CS(=O)(=O)N1CCc2cc(C(=O)N3CCN(c4ccccc4F)CC3)ccc21,-7%,-10%,5%,?,?
Cc1cc(=O)[nH]c(N/N=C/c2c(C)nn(-c3ccccc3)c2Cl)n1,?,?,2%,23µM*,23µM*
